697 NFkB inh: inhibitors of the PMA/ionomycin-induced NF-kB reporter in 697 B cells | 697 B-cell NF-kB luciferase reporter, 16 h | 330,000 tested, 0.33% active | inhibition, % at 4 µM; in the data active = inhibition above about 35%
Shn3 3UTR inh: Schnurri-3 reporter inhibition in Clone20 osteoblasts; Clone20 osteoblast Shn3 3'UTR firefly luciferase, 24 h; inhibition, % at 12.5 µM; 360,000 tested, 0.52% active; AID 588674;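 active = mean inhibition of at least 75% with every replicate also reaching 75%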;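 also: 0% = median of neutral control wells and 100% = pilot-screen positive control compound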
Calb FLC: affects C. albicans growth with fluconazole. C. albicans CaCi-2 (fluconazole-resistant clinical isolate) + fluconazole, Alamar Blue growth, 48 h. growth inhibition, % (test concentration not listed). 300,000 tested, 0.57% active;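 active = growth inhibition above about 58% in most replicates, limit read from the data, passing the limit was not always enough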;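 also: all wells also contain fluconazole at 8 µg/ml as a sub-toxic cotreatment; 0% = median of DMSO wells and 100% = median of geldanamycin control wells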
Jurkat NFkB inh: lowers PMA/ionomycin-induced NF-kB signal in Jurkat cells. PMA/ionomycin-induced NF-kB luciferase reporter, luminescence. inhibition, % at 4 µM. 330,000 tested, 0.53% active. AID 435003; in the data active = inhibition above about 50%
Beta cell apopt: blocks beta cell apoptosis | protection from apoptosis, % (concentration not given with the values) | INS-1E cytokine-induced death, ATP luminescence, 48 h; percent of positive-control rescue, neutral wells zero | AID 435005 | 300,000 tested, 0.8% active;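 active = Every replicate reaches about 75%, or at least half do and their mean reaches it too, limit read from the data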;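 also: 0% = cytokine-treated negative control wells and 100% = positive control rescue; higher means more ATP so stronger rescue from cytokine killing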
Jurkat NFkB conf: inhibitors of the PMA/ionomycin-induced NF-kB reporter in Jurkat cells, retest | Jurkat NF-kB luciferase, 16 h | AID 435020 | inhibition, % at 4 µM | shares compounds with Jurkat NFkB inh | 2,700 tested, 27% active;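 active = inhibition reaching about 45% at 4 µM in either replicate, limit read from the data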;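 also: plate controls were PMA/ionomycin stimulated DMSO wells for no effect and unstimulated DMSO wells for full effect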
697 NFkB conf: inhibitors of the PMA/ionomycin-induced NF-kB reporter in 697 B cells, retest; shares compounds with 697 NFkB inh; 697 B-cell NF-kB luciferase, 16 h; inhibition, % at 4 µM; 2,000 tested, 35% active; in the data active = inhibition mostly above about 28%, no sharp cut-off; inactive = mostly below about 22%
An asterisk follows results filed as active; i = inactive; / = no result given. A selection: hits, their analogues and other compounds. The true share with any hit is near 2%.

SMILES	697 NFkB inh	Shn3 3UTR inh	Calb FLC	Jurkat NFkB inh	Beta cell apopt	Jurkat NFkB conf	697 NFkB conf
O=C(CN1C(=O)CSc2ccc(S(=O)(=O)N3CCOCC3)cc21)NCCc1ccccc1	/	-15	/	/	/	/	/
COC(=O)CSc1nc2cc3c(cc2cc1C#N)OCO3	-183	-29	3	-202	1	-102	/
Cc1ccc(NC(=O)COc2ccc(N(C)C(=O)C(C)(C)C)cc2)cc1S(=O)(=O)N1CCCCC1	51*	79	/	54*	115*	78*	77*
CCOc1ccc2nc(NC(=O)c3ccoc3C)sc2c1	-374	25	-19	-168	53	-106	-322
CCc1ccc(C(O)c2ncc(-c3ccc(C)cc3)[nH]2)cc1 (stereo unspecified)	/	-13	/	/	/	/	/
Nc1c(-c2ccc(Cl)cc2)cnc2c(-c3ccc(F)cc3)cnn12	-263	-72	47	-173	11	-135	-224
Cc1cccc(Nc2nc(-c3ccccn3)cs2)n1	-169	-2	-20	-185	47	-93	/
O=C(CSc1ccccc1)Nc1ccc2c(c1)OCCO2	-17	-14	-30	-167	/	-81	/
Cc1ccc2nc(-c3ccc(NC(=O)Cc4cccs4)cc3)[nH]c2c1	-115	32	7	-170	33	-119	/
Cc1ccc(-c2cc3c(N=O)c4ccccc4c-3n[nH]2)cc1	58*	64	17	67*	49	72*	-32
C[C@@H]1CN([C@H](C)CO)C(=O)CCCn2nncc2CO[C@H]1CN(C)S(=O)(=O)c1cccc(C#N)c1	/	-7	/	/	/	/	/
O=C(/C=C/c1ccccc1O)c1ccco1	5	-10	29	-8	-4	/	/
COc1cc2nc(NC(=O)c3ccccc3)sc(=O)c2cc1OC	43*	7	3	82*	/	89*	54*
C[C@@H]1CN([C@@H](C)CO)C(=O)CCCn2nncc2CO[C@H]1CN(C)C(=O)Nc1cccc(Oc2ccccn2)c1	/	0	/	/	/	/	/
Cc1ccc(S(=O)(=O)N[C@H](C(=O)NCC2CCC(C(=O)O)CC2)C(C)C)cc1 (stereo partly specified)	-5	-1	2	11	-3	/	/
COc1ccc2nc(NC(=O)Nc3ccccc3)sc2c1	-335	-27	-4	-223	/	-128	-317
COc1ccc2nc(NC(=O)c3ccccc3F)sc2c1	-279	-39	-22	-154	8	-116	-318
COc1ccc(C(=O)CN2C(=O)c3ccccc3S2(=O)=O)cc1	56*	71	1	73*	0	58*	60*
Cc1ccc(CSCC(=O)Nc2ccccc2C(=O)O)cc1	i	-64	-5	-25	4	/	-394
CC(C)OCCCNC(=O)c1c(N)n(/N=C/c2ccccn2)c2nc3ccccc3nc12	44*	32	4	39	21	/	37*
C=CCNC(=O)c1ccc(-c2nc(-c3ccccc3)cs2)cc1	-279	-40	-6	-54	-14	/	-145
CCOc1ccc2nc(NC(=O)Nc3cccs3)sc2c1	-169	-57	43	-167	/	-128	/
C=C1C(O)[C@@H]2O[C@]3(CC[C@H](/C=C/C(C)[C@@H]4CC(C)=CC5(O[C@H](C[C@@](C)(O)CO)CCC5O)O4)O3)CC[C@H]2O[C@@H]1C(O)CC(C)[C@H]1OC2(CCCCO2)CCC1C (stereo partly specified)	-405	/	/	92*	76*	78*	-170
Cc1cccc(NC(=O)CN(C2=NC3CS(=O)(=O)CC3S2)c2ccccc2F)c1 (stereo unspecified)	8	-12	-2	2	-10	/	/
Cc1ccnc(NC(=O)Nc2cccc(F)c2)c1	-303	-51	-13	-176	3	-121	-257
SMILES	697 NFkB inh	Shn3 3UTR inh	Calb FLC	Jurkat NFkB inh	Beta cell apopt	Jurkat NFkB conf	697 NFkB conf
CCN(CCCNc1cc2c(c(N)c1S(=O)(=O)O)C(=O)c1ccccc1C2=O)c1ccccc1	/	-6	/	/	/	/	/
COc1ccc(C(=O)Nc2nnc(SCC(=O)Nc3ccc(NC(C)=O)cc3)s2)c(OC)c1	71*	-115	-3	-207	-1	-129	61*
Cc1cccc(-c2cc3c(N=O)c4ccccc4c-3n[nH]2)c1	-339	-22	-25	-205	26	-87	-336
Oc1ccccc1-c1cc(-c2cccc(F)c2)n[nH]1	-222	-72	-33	-155	7	-137	/
Cc1cc(=O)oc2cc(OCCc3ccccc3)ccc12	-297	-55	0	-78	-5	/	-263
CCOC(=O)CSc1nc2cc3c(cc2cc1C#N)OCO3	-161	-6	/	-200	-1	-90	/
CCCCc1cc(=O)oc2cc(C)cc(OC(C)C(=O)NCc3cccnc3)c12 (stereo unspecified)	2	4	-4	-2	17	/	/
S=C(Nc1ccc(-c2nc3ccccc3[nH]2)cc1)Nc1cccnc1	-251	-42	2	-87	14	/	-281
O=C(CN(C(=O)CCC(=O)Nc1ccccn1)c1cccc(F)c1)NCc1ccco1	-16	4	5	-8	-3	/	/
Cc1cc(NC(=O)CSc2nc3c(sc4ccccc43)c(=O)n2CCCN2CCOCC2)n[nH]1	38*	-90	-13	59*	68	59*	27
Fc1ccc(-c2csc(Nc3ccccn3)n2)cc1	-264	-92	-12	-169	4	-74	-216
COc1ccc(/C=N\n2nnc3ccccc32)cc1	-294	49	-7	-147	-9	/	-215
Clc1ccccc1Nc1nc(-c2cccnc2)cs1	-270	-48	2	-189	-5	-96	-210
CCOC(=O)c1sc(NC(=O)c2cccc(S(=O)(=O)N(CC)CC)c2)cc1C	-37	31	0	-34	1	/	/
Cc1cc(C(=O)CN2C(=O)c3ccccc3S2(=O)=O)c(C)n1CC1CCCO1 (stereo unspecified)	44*	68	7	79*	-1	22	8
Cc1cccc(C(=O)n2c(=S)nc3cc(C)ccn32)c1	-367	16	-3	-132	0	/	-349
Cc1cc(C)c2c(N)c(C(=O)Nc3ccc(C)c(C)c3)sc2n1	-258	-118	16	-183	4	-104	-198
Cc1ccc(C(=O)Nc2ccc3ccccc3c2)cc1	-368	53	-2	-112	3	/	-447
O=C(c1ccccc1)c1cnc(-c2ccc(Cl)cc2)s1	-212	-45	-3	-214	3	-92	/
Cc1ccc2nc(NC(=O)c3ccccc3F)sc2c1	-261	-8	-7	-163	/	-133	-229
COc1ccc(C(=O)Nc2nc3ccccc3s2)c(OC)c1	69*	93*	-3	85*	45	91*	60*
CC(=O)Nc1ccc(C(=O)Nc2cccc(S(=O)(=O)N(C)c3ccccc3)c2)cc1	-2	12	/	2	-2	/	/
COc1cc(/C=C2/CC/C(=C/c3ccc(O)c(OC)c3)C2=O)ccc1O	36*	-4	-8	4	15	/	6

Compound activity (PubChem)
